From PubChem BioAssay (NCI)
Compounds without any hit were thinned out: in the full panel of roughly 83,000, 20% have a hit.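 A percent growth of 40 corresponds to 60% growth inhibition; 0 means no net growth; -100 means all cells died. Active threshold: below 10.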 Activity calls are given as the source filed them.

Key:
Assay in all cases: NCI-60 one-dose screen, 48 h (100 = growth as untreated, 0 = no growth, -100 = all killed)
Details in all cases: 10 µM
SR leukemia = tested on: SR leukemia
RPMI-8226 leukemia = tested on: RPMI-8226 leukemia
OVCAR-8 ovarian = tested on: OVCAR-8 ovarian
OVCAR-5 ovarian = tested on: OVCAR-5 ovarian
OVCAR-4 ovarian = tested on: OVCAR-4 ovarian
SK-OV-3 ovarian = tested on: SK-OV-3 ovarian
IGROV1 ovarian = tested on: IGROV1 ovarian
OVCAR-3 ovarian = tested on: OVCAR-3 ovarian
HS 578T breast = tested on: HS 578T breast
NCI/ADR-RES ovarian = tested on: NCI/ADR-RES ovarian
T-47D breast = tested on: T-47D breast
BT-549 breast = tested on: BT-549 breast
MDA-MB-435 melanoma = tested on: MDA-MB-435 melanoma
SW-620 colon = tested on: SW-620 colon
MCF7 breast = tested on: MCF7 breast
HCC-2998 colon = tested on: HCC-2998 colon
KM12 colon = tested on: KM12 colon
HCT-116 colon = tested on: HCT-116 colon

Measured: growth

COc1ccccc1S(=O)(=O)Nc1ccc2c(c1)CN(C)C(=O)N2
active: RPMI-8226 leukemia 4.25%
inactive: SR leukemia 36% | OVCAR-8 ovarian 56.2% | OVCAR-5 ovarian 74.5% | OVCAR-4 ovarian 43.1% | SK-OV-3 ovarian 49.1% | IGROV1 ovarian 24% | OVCAR-3 ovarian 32.2% | HS 578T breast 33.7% | NCI/ADR-RES ovarian 68.9% | T-47D breast 31.4% | BT-549 breast 101% | MDA-MB-435 melanoma 34.2% | SW-620 colon 59.4% | MCF7 breast 21.5% | HCC-2998 colon 64.4% | KM12 colon 45%

Cc1ccc(-n2nnc3c(sc4ccccc43)c2=O)cc1
inactive: SR leukemia 75.1% | RPMI-8226 leukemia 46.1% | OVCAR-8 ovarian 50% | OVCAR-5 ovarian 90.3% | IGROV1 ovarian 23.5% | OVCAR-3 ovarian 37.1% | HS 578T breast 23% | NCI/ADR-RES ovarian 53.7% | T-47D breast 64.2% | BT-549 breast 81.4% | MDA-MB-435 melanoma 59% | SW-620 colon 58.6% | MCF7 breast 81.2% | HCC-2998 colon 70.8% | KM12 colon 25.3%
active: OVCAR-4 ovarian -23.6% | SK-OV-3 ovarian 9.88%

COc1ccc2nc(NC(=O)Nc3c(F)cccc3F)sc2c1
inactive: SR leukemia 92% | RPMI-8226 leukemia 87.6% | OVCAR-8 ovarian 98.9% | OVCAR-5 ovarian 108% | OVCAR-4 ovarian 99.6% | SK-OV-3 ovarian 114% | IGROV1 ovarian 114% | OVCAR-3 ovarian 118% | HS 578T breast 117% | NCI/ADR-RES ovarian 105% | T-47D breast 106% | MDA-MB-435 melanoma 99% | SW-620 colon 105% | MCF7 breast 95.6% | HCT-116 colon 102% | HCC-2998 colon 102% | KM12 colon 112%

COc1ccc(NC(=O)CCn2cnc3c(cc(-c4ccccc4)n3-c3ccccc3)c2=O)cc1
inactive: SR leukemia 95.7% | RPMI-8226 leukemia 93.4% | OVCAR-8 ovarian 102% | OVCAR-5 ovarian 94.7% | OVCAR-4 ovarian 72.1% | SK-OV-3 ovarian 58.1% | IGROV1 ovarian 78.9% | OVCAR-3 ovarian 98% | HS 578T breast 46% | NCI/ADR-RES ovarian 63% | T-47D breast 90.8% | BT-549 breast 92.2% | MDA-MB-435 melanoma 96% | MCF7 breast 83.3% | HCT-116 colon 91.4% | HCC-2998 colon 96.3% | KM12 colon 110%

C/C(=N\NC(N)=S)C(C)(C)O
inactive: SR leukemia 81.2% | RPMI-8226 leukemia 74% | OVCAR-8 ovarian 55.3% | OVCAR-5 ovarian 105% | OVCAR-4 ovarian 66.6% | SK-OV-3 ovarian 109% | IGROV1 ovarian 22.4% | OVCAR-3 ovarian 53.1% | HS 578T breast 97.1% | NCI/ADR-RES ovarian 32.7% | T-47D breast 57.1% | BT-549 breast 104% | MDA-MB-435 melanoma 96.9% | SW-620 colon 77.4% | MCF7 breast 27.1% | HCC-2998 colon 102% | KM12 colon 99.7%

CCN1CCOC1C(C)C (stereo not drawn)
inactive: SR leukemia 81.7% | RPMI-8226 leukemia 106% | OVCAR-8 ovarian 108% | OVCAR-5 ovarian 99.2% | OVCAR-4 ovarian 113% | SK-OV-3 ovarian 100% | IGROV1 ovarian 108% | OVCAR-3 ovarian 111% | HS 578T breast 109% | NCI/ADR-RES ovarian 102% | T-47D breast 101% | BT-549 breast 108% | MDA-MB-435 melanoma 105% | MCF7 breast 101% | HCT-116 colon 102% | HCC-2998 colon 101% | KM12 colon 109%

Cc1ccc(-c2cc(C(=O)Nc3ccc(S(=O)(=O)N4CCCCC4)cc3)[nH]n2)c(O)c1
inactive: SR leukemia 14.9% | RPMI-8226 leukemia 43.3% | OVCAR-8 ovarian 58.7% | OVCAR-5 ovarian 73.8% | OVCAR-4 ovarian 38.5% | SK-OV-3 ovarian 94.1% | IGROV1 ovarian 68.8% | OVCAR-3 ovarian 55.3% | HS 578T breast 79.4% | NCI/ADR-RES ovarian 59.9% | T-47D breast 33.8% | BT-549 breast 67.4% | MDA-MB-435 melanoma 61.3% | MCF7 breast 46.8% | HCT-116 colon 43.5% | HCC-2998 colon 68.8% | KM12 colon 45.1%

COc1cccc2c1C(=O)c1c(O)c3c(c(O)c1C2=O)C[C@@](O)(C(=O)COC(=O)c1cccnc1)C[C@@H]3OC1CC(N)C(O)C(C)O1 (stereo partly drawn)
inactive: SK-OV-3 ovarian 22.5% | NCI/ADR-RES ovarian 57%
active: SR leukemia 3.07% | RPMI-8226 leukemia -29% | OVCAR-8 ovarian -15.8% | OVCAR-5 ovarian 6.95% | OVCAR-4 ovarian 0.907% | IGROV1 ovarian -12.4% | OVCAR-3 ovarian -9.51% | HS 578T breast -12.8% | T-47D breast -2.37% | BT-549 breast 5.42% | MDA-MB-435 melanoma -87.5% | SW-620 colon 3.34% | MCF7 breast 4.11% | HCC-2998 colon -50.3% | KM12 colon -0.352%

O=NN(CC(=O)N/N=C/C=C\c1ccccc1)CC(=O)N/N=C/C=C/c1ccccc1
inactive: SR leukemia 85.7% | RPMI-8226 leukemia 95.2% | OVCAR-8 ovarian 51% | OVCAR-5 ovarian 94.6% | OVCAR-4 ovarian 97.2% | SK-OV-3 ovarian 102% | IGROV1 ovarian 84% | OVCAR-3 ovarian 103% | HS 578T breast 80.5% | NCI/ADR-RES ovarian 103% | T-47D breast 89% | BT-549 breast 123% | MDA-MB-435 melanoma 103% | SW-620 colon 104% | MCF7 breast 69.6% | HCC-2998 colon 119% | KM12 colon 109%
